Only some compounds are listed: those with a hit (about 27% of all), similar ones and a draw of the others.
CYP2C9 inh: blockers of cytochrome P450 2C9 activity – biochemical, luminescence, ADME assay, primary screen; P11712; inhibition, % at 5 µM; 96,000 tested, 20% active; CYP2C9 Supersomes, luciferin-H conversion; AID 777, 2007;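 active = blocking of liver enzyme CYP2C9 beyond about 50% at 5 µM, limit read from the data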
CYP2C19 activ: human CYP2C19 activators, primary screen, biochemical, luminescence | activation factor at 5 µM | recombinant CYP2C19, luciferin-H EGE luminescence; active compounds read high; 0 = fully inhibited enzyme, 1 = untreated enzyme | Cytochrome P450 2C19 (Homo sapiens), P33261 | 96,000 tested, under 10 active;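 active = activation factor of at least 2 at 5 µM in the primary screen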
Target sequence (P33261 whole entry, looked up): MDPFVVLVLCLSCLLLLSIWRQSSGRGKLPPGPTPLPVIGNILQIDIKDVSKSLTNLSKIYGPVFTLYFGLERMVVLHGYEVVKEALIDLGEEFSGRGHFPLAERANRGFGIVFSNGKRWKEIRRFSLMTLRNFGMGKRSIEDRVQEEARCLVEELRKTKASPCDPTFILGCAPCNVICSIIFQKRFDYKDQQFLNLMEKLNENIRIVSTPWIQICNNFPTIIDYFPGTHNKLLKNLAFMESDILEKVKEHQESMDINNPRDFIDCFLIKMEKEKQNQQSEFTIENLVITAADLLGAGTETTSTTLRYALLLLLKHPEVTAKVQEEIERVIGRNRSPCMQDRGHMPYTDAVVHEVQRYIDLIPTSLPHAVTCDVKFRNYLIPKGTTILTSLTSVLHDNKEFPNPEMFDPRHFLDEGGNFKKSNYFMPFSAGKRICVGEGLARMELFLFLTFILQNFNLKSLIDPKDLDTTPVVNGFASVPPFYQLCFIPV
Cav32 inh: Cav3.2 calcium influx blockers – cell-based, Fluo-4 calcium fluorescence, FDSS, MLSMR library, primary screen | Voltage-dependent T-type calcium channel subunit alpha-1H (Homo sapiens), O95180 | Cav3.2-expressing cells; active compounds read low | B-score at 10 µM | 100,000 tested, 4% active | AID 449739, 2010;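 active = single-dose well whose peak fluorescence ratio is a statistical outlier from its plate by either plate-standardised score or position-corrected B-score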
CYP2C19 inh: blockers of cytochrome P450 2C19 activity – biochemical, luminescence, ADME assay, primary screen | CYP2C19 Supersomes, luciferin-H EGE luminescence, 30 min | inhibition, % at 5 µM | 96,000 tested, 21% active | AID 778, 2007;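 active = CYP2C19 inhibition above a set limit at 5 µM in the primary screen, cut at about 50% in these data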
CYP2C9 activ: human CYP2C9 activators, primary screen, biochemical, luminescence; recombinant CYP2C9, luciferin-H conversion; active compounds read high; factor 1 = untreated enzyme, 0 = blocked; 96,000 tested, 1.4% active; activation factor at 5 µM; AID 1024, 2008;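 active = activation factor of 2 or more for CYP2C9 at a 5 µM dose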
A number is an active result.

How did CCn1c(O)c(/C=N/N=C/c2ccccc2)c2ccc(C3=NNC(=O)CC3)cc21 do in these assays?
CYP2C9 inh: 64; CYP2C19 activ: inactive; Cav32 inh: inactive; CYP2C19 inh: inactive; CYP2C9 activ: inactive

Results for COc1cc(CSc2nnnn2-c2ccc(C)cc2)cc(OC)c1OC ?
CYP2C9 inh: 64; CYP2C19 activ: inactive; Cav32 inh: inactive; CYP2C19 inh: inactive; CYP2C9 activ: inactive

What do the screens show for `S=C(c1ccc(-c2ccc(Cl)c(Cl)c2)o1)N1CCOCC1`?
CYP2C9 inh: 89; CYP2C19 activ: inactive; Cav32 inh: inactive; CYP2C19 inh: 88; CYP2C9 activ: inactive

How did Cc1cccc(CN2CCC(CNC(=O)C3CCCN(S(=O)(=O)c4cnc[nH]4)C3)CC2)c1 (configuration not stated) do in these assays?
CYP2C9 inh: inactive; CYP2C19 activ: inactive; Cav32 inh: inactive; CYP2C19 inh: inactive; CYP2C9 activ: inactive

What do the screens show for `O=C(c1cccc(C(=O)N2CCN(c3ccccc3F)CC2)n1)N1CCN(c2ccccc2F)CC1`?
CYP2C9 inh: 86; CYP2C19 activ: inactive; Cav32 inh: inactive; CYP2C19 inh: 90; CYP2C9 activ: inactive

Results for CCN(CCCNC(=O)CN1C(=O)COc2ccccc21)c1cccc(C)c1 ?
CYP2C9 inh: 67.3; CYP2C19 activ: inactive; Cav32 inh: inactive; CYP2C19 inh: 81.9; CYP2C9 activ: inactive

How did CC1CCC(NC(=O)C2c3ccccc3C(=O)N2CCCN2CCOCC2)CC1 (configuration not stated) do in these assays?
CYP2C9 inh: inactive; CYP2C19 activ: inactive; Cav32 inh: inactive; CYP2C19 inh: inactive; CYP2C9 activ: inactive

What do the screens show for `Cc1ccc2[nH]ccc(=O)c2c1`?
Cav32 inh: inactive

How did CC(C)(C)n1nnnc1C(c1cccs1)N1CCN(Cc2ccccc2)CC1 (configuration not stated) do in these assays?
CYP2C9 inh: inactive; CYP2C19 activ: inactive; Cav32 inh: inactive; CYP2C19 inh: inactive; CYP2C9 activ: inactive

What do the screens show for `COc1ccc(NC(=O)C2CCN(C(=O)c3ccc(OC)cc3)CC2)cc1`?
CYP2C9 inh: inactive; CYP2C19 activ: inactive; Cav32 inh: inactive; CYP2C19 inh: inactive; CYP2C9 activ: inactive

How did Cc1nnc(SC(C)C(=O)Nc2ccc(Cl)cn2)n1Cc1ccccc1 (configuration not stated) do in these assays?
CYP2C9 inh: inactive; CYP2C19 activ: inactive; Cav32 inh: inactive; CYP2C19 inh: inactive; CYP2C9 activ: inactive

What do the screens show for `Cc1ccc2cc(CN(C)C(=O)C3CCCO3)c(=O)[nH]c2c1` (configuration not stated)?
CYP2C9 inh: inactive; CYP2C19 activ: inactive; Cav32 inh: inactive; CYP2C19 inh: inactive; CYP2C9 activ: inactive

What do the screens show for `COc1ccc(C2SCC(=O)N2c2c(C)n(C)n(-c3ccccc3)c2=O)cc1` (configuration not stated)?
CYP2C9 inh: inactive; CYP2C19 activ: inactive; Cav32 inh: inactive; CYP2C19 inh: inactive; CYP2C9 activ: inactive

What do the screens show for `COc1cc(S(=O)(=O)N2CCOCC2)ccc1F`?
CYP2C9 inh: inactive; CYP2C19 activ: inactive; Cav32 inh: inactive; CYP2C19 inh: inactive; CYP2C9 activ: inactive

How did O=C(CSc1nnnn1-c1ccccc1)Nc1ncc2c(n1)CC(c1ccco1)CC2=O (configuration not stated) do in these assays?
Cav32 inh: inactive

What do the screens show for `O=C(c1ccccc1F)N1CCN(CC2CC3C=CC2C3)CC1` (configuration not stated)?
CYP2C9 inh: inactive; CYP2C19 activ: inactive; Cav32 inh: inactive; CYP2C19 inh: 68.8; CYP2C9 activ: inactive

How did COc1ccc(C)cc1NC(=O)C(C)N(c1ccc(C)cc1)S(C)(=O)=O (configuration not stated) do in these assays?
CYP2C9 inh: 56; CYP2C19 activ: inactive; Cav32 inh: inactive; CYP2C19 inh: inactive; CYP2C9 activ: inactive

Results for O=C(Nc1ccc2c(c1)nc1n2CCSC1)c1ccccc1 ?
CYP2C9 inh: 54; CYP2C19 activ: inactive; Cav32 inh: inactive; CYP2C19 inh: inactive; CYP2C9 activ: inactive

Results for CCCCCc1cc(O)c2c(C)cc(=O)oc2c1 ?
CYP2C9 inh: 59; CYP2C19 activ: inactive; Cav32 inh: inactive; CYP2C19 inh: 70; CYP2C9 activ: inactive

Results for CCCCN(CC)C(=O)CSc1nc2ccccc2c(=O)n1CC1COc2ccccc2O1 (configuration not stated) ?
CYP2C9 inh: 74; CYP2C19 activ: inactive; Cav32 inh: inactive; CYP2C19 inh: inactive; CYP2C9 activ: inactive

Results for Cc1cc(C)nc(N2CCCC(C(=O)Nc3nc4ccc(S(C)(=O)=O)cc4s3)C2)n1 (configuration not stated) ?
CYP2C9 inh: 83.4; CYP2C19 activ: inactive; Cav32 inh: inactive; CYP2C19 inh: 87.1; CYP2C9 activ: inactive
